Results from PubChem BioAssay.
Calls of active or inactive are those of the source.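 The calls were made as follows, unless noted: active = visually confirmed hit in the image check and inhibition above 20%; inconclusive = visually confirmed hit but inhibition not above 20%; inactive = no visual hit in the image check.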

What was measured:
[1] = inhibitors of TNFa-induced NFkB p65 translocation, primary screen, imaging, HUVEC, MLSMR starter and 10KST1 sets (AID 438;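 active = inhibition above 20% together with a positive visual image hit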;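 also: compound added about 3h40 before a 20 min TNFalpha stimulation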;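 as to inhibition: signal is the nuclear over cytoplasmic p65 intensity ratio per well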); settings: HUVEC TNFa-induced p65 nuclear translocation; cell count: measured here: nuclei count (cytotoxicity indicator), at 2.08 µM; inhibition: at 2 µM, stronger effect = higher value, 0% TNFa-plus-vehicle, 100% no-TNFa wells
[2] = reduction of polyQ htt aggregates in cells – imaging, exon1htt(103Q)mCFP cells, high-content imaging, primary screen (AID 483;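 active = visual image review flags a hit and inhibition of aggregation exceeds 20%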;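 also: compound exposure lasted 3 days before fixation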;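 as to nuclei count: percent of the per-plate median nuclei count of sample wells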); settings: exon1htt(103Q)mCFP cell line, aggregate imaging, at 2 µM; inhibition of aggregation: stronger effect = higher value; nuclei count: measured here: cell count, toxicity
[3] = endothelial E-selectin expression blockers – imaging, HUVEC, immunofluorescence, MLSMR starter and 10KST1 sets, primary screen (AID 487); settings: HUVEC TNFalpha-induced E-selectin immunofluorescence imaging, at 2 µM; inhibition: stronger effect = higher value; nuclei count: measured here: cell number, toxicity;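 as to inhibition: signal is fraction of cell area covered by stained E-selectin grains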;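 as to nuclei count: 100% = median nuclei count of all wells on the same plate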
[4] = biological target: Voltage-gated potassium channel subunit beta-2 (Rattus norvegicus) (UniProt P62483); test: inhibitors of rat Kvbeta2 reductase activity – biochemical, NADPH fluorescence, primary screen (AID 622;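 active = fluorescence slope higher than the sample average by over 3 SD, cut at about -0.22 in these data, passing the limit was not always enough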;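 also: slope of raw intensity against log time taken from 70 to 1610 s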); settings: recombinant KvBeta, 4-cyanobenzaldehyde reduction, at 10 µM, stronger effect = higher value
Chain of Voltage-gated potassium channel subunit beta-2 (Rattus norvegicus) (P62483 whole entry, looked up): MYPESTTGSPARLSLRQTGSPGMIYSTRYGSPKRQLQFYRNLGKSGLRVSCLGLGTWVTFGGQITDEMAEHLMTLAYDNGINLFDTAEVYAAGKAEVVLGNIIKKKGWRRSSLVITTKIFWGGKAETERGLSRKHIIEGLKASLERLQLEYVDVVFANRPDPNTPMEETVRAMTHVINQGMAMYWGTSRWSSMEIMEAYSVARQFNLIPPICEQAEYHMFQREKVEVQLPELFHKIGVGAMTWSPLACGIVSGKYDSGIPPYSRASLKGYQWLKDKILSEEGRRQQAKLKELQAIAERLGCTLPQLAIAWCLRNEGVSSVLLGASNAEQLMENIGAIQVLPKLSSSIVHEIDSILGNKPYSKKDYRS

[5] = biological target: Voltage-gated potassium channel subunit beta-2 (Rattus norvegicus) (UniProt P62483); test: enhancers of rat Kvbeta2 NADPH turnover – biochemical, NADPH fluorescence, primary screen (AID 623;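 active = NADPH fluorescence slope more negative than the mean of all samples by about 3 SD, 99.7% confidence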;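 also: fluorescence intensity change per second fitted from 20 to 320 s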); settings: Recombinant KvBeta, NADPH fluorescence decrease slope, 10 min; at 10 µM; stronger effect = lower value
[6] = biological target: Alpha-2C adrenergic receptor (Homo sapiens) (UniProt P18825); test: compounds altering alpha2C-coupled GIRK flux – cell-based, HEK293 alpha2C/GIRK1/2, thallium flux, primary screen (AID 624;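 active = fluorescence slope after compound addition differing from the mean of all screened samples at 99.7% confidence, in either direction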;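 also: slope of fluorescence ratio to pre-addition baseline per second over 15 to 24 s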); settings: thallium flux BTC fluorescence, at 10 µM, actives lie on both sides
Chain of Alpha-2C adrenergic receptor (Homo sapiens) (P18825 whole entry, looked up): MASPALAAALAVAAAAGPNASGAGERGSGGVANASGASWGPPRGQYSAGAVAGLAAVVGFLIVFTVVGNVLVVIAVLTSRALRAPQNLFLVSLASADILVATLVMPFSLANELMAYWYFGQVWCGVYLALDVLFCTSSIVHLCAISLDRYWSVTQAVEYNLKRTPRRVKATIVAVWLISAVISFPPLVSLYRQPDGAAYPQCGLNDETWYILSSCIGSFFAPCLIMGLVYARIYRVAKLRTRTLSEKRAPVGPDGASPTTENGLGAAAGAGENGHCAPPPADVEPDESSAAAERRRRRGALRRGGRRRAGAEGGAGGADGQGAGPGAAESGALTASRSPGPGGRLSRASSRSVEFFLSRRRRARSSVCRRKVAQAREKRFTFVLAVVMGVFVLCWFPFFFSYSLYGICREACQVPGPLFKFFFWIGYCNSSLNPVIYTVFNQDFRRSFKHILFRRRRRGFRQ

[7] = blockers of RIG-like receptor reporter activation – cell-based, Sendai virus stimulus, luciferase, 10K MLSCN set, TLR/RLR signaling modifier project, primary screen (AID 602276;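 active = inhibition at or above 50% at 10 µM; inactive = inhibition below 50%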;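 also: firefly luciferase from ISG56 promoter only with Renilla not read in this screen; 0% = Sendai virus plus DMSO and 100% = medium plus DMSO without virus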); settings: HEK293 RL24 IRF3 luciferase reporter, at 10 µM, stronger effect = higher value
[8] = TLR3 IRF3 reporter activation blockers – cell-based, poly I:C stimulus, luciferase, 10K MLSCN set, primary screen (AID 602277;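 active = inhibition of the reporter signal at or above 50%; inactive = inhibition below 50%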); settings: HEK293-TLR3 RL24 IRF3 luciferase reporter, at 10 µM, stronger effect = higher value

SMILES	cell count [1]	inhibition [1]	inhibition of aggregation [2]	nuclei count [2] [%]	inhibition [3]	nuclei count [3] [%]	fluorescence slope [4]	NADPH fluorescence slope [5]	slope [6]	inhibition [7]	inhibition [8]
CCCCOc1ccc(-c2ncc(C(=O)OCC)c(N)n2)cc1	377	1.6% (inactive)	16.9% (inactive)	73.4	-71.6% (inactive)	115	-0.452 (inactive)	-4.6e-05 (inactive)	0.00612 (inactive)	0.257% (inactive)	-34.4% (inactive)
CCOCCCNC(=O)C(c1ccccc1)N(Cc1ccc2c(c1)OCO2)C(=O)CNC(C)=O (centres undefined)	220	10.9% (inactive)	0.6% (inactive)	94.8	-63.6% (inactive)	95.1	-0.562 (inactive)	-2.1e-05 (inactive)	0.00624 (inactive)	10.2% (inactive)	16.2% (inactive)
COc1cccc(C(=O)n2cnnc2N)c1OC	391	-2.4% (inactive)	1% (inactive)	109	41.5% (inactive)	102	-0.382 (inactive)	8e-06 (inactive)	0.00713 (inactive)	16.3% (inactive)	21.1% (inactive)
CCOc1ccc(N(CC(=O)NC2CCCC2)S(=O)(=O)c2c(C)[nH]c(=O)[nH]c2=O)cc1	552	14% (inactive)	15.7% (inactive)	107	-159% (inactive)	132	-0.518 (inactive)	-5.9e-05 (inactive)	0.00723 (inactive)	4.96% (inactive)	15.6% (inactive)
CCOC(=O)Nc1ccc2c(CN3C(=O)NC4(CCCC4)C3=O)cc(=O)oc2c1	744	3.5% (inactive)	-24.7% (inactive)	99.9	-149% (inactive)	153	-0.229 (inactive)	-2.4e-05 (inactive)	0.00554 (inactive)	0.299% (inactive)	-13.9% (inactive)
COc1cc2c(cc1OC)C(c1ccccc1O)N(C1CC(=O)N(c3ccccc3)C1=O)CC2 (centres undefined)	409	-0.5% (inactive)	-10.4% (inactive)	105	-27.1% (inactive)	123	-0.411 (inactive)	-8.8e-05 (inactive)	0.00648 (inactive)	15.9% (inactive)	28.7% (inactive)
CCOC(=O)N1CCC(n2c(SCC(=O)NCc3ccco3)nc3ccsc3c2=O)CC1	729	3.4% (inactive)	2.8% (inactive)	97.8	-97.7% (inactive)	118	-0.386 (inactive)	-2.9e-05 (inactive)	0.00588 (inactive)	4.14% (inactive)	23.6% (inactive)
O=C(CCCN1C(=O)c2ccccc2C1=O)NCc1cccnc1	709	-7.1% (inactive)	-4.8% (inactive)	102	-120% (inactive)	134	-0.42 (inactive)	-2.4e-06 (inactive)	0.00753 (inactive)	8.03% (inactive)	8.47% (inactive)
CC1CN(c2nc3ccccc3nc2C(C#N)C(=O)OC2CCCCC2)CC(C)O1 (centres undefined)	382	-6.2% (inactive)	-28.8% (inactive)	116	-12.3% (inactive)	111	-0.364 (inactive)	2.4e-05 (inactive)	0.0019 (active)	15.1% (inactive)	22.4% (inactive)
COc1cccc(C2=NOC(C(=O)Nc3cc(C)nn3-c3ccccc3)C2)c1OC (centres undefined)	570	-6.2% (inactive)	-1.5% (inactive)	105	-19.4% (inactive)	107	-0.586 (inactive)	-5.4e-05 (inactive)	0.00584 (inactive)	16.2% (inactive)	23.8% (inactive)
CC(C)(C)n1nnnc1C(c1cccs1)N1CCN(Cc2ccccc2)CC1 (centres undefined)	482	-5.1% (inactive)	0% (inactive)	100	-163% (inactive)	230	-0.606 (inactive)	-6.2e-06 (inactive)	0.00586 (inactive)	15.9% (inactive)	17.6% (inactive)
Cc1cccc(-n2ncc3c(N)ncnc32)c1	622	9.1% (inactive)	-51.6% (inactive)	6	-12.6% (inactive)	110	-0.596 (inactive)	-2.7e-05 (inactive)	0.0039 (inactive)	-20.5% (inactive)	-80.6% (inactive)
CCCCc1nc2ccccc2n2cc3c(=O)n(C)c(=O)n(C)c3c12	877	5.2% (inactive)	-29.8% (inactive)	81.2	-48.7% (inactive)	104	-0.524 (inactive)	-1.7e-05 (inactive)	0.00741 (inactive)	14.3% (inactive)	28.9% (inactive)
CCOP(=O)(c1ccc(N(C)C)cc1)C(O)c1c(Cl)cccc1Cl (centres undefined)	220	-3.5% (inactive)	20% (inactive)	99.5	-64.5% (inactive)	96.2	-0.521 (inactive)	-3.5e-05 (inactive)	0.00411 (inactive)	12.4% (inactive)	19.2% (inactive)
